Targets with a hit are over-represented here; the source holds about 7,900 in all. About 0.6% of all pairs of compound and target were hits.
How the values were obtained:
Test in all cases: log2 fold change, soluble protein after heating vs DMSO (PISA); higher = thermal stabilisation; K562 cells, 10 uM, 30 min; active = over 0.2 and 3.5 SD of the protein, either way, in both replicates (recomputed)
erlotinib = compound: C#Cc1cccc(Nc2ncnc3cc(OCCOC)c(OCCOC)cc23)c1 [erlotinib]
Summary of the method: (§1)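 Soluble protein was quantified by TMTpro 16plex LC-MS/MS after channel sums were equalised. It was obtained as the supernatant after 21,000xg for 90 min from pooled aliquots of K562 cells (2×10^6 cells/mL, 10 μM compound, 30 min) heated for 3 min across 48°C-58°C and extracted in PBS with 0.5% NP-40 at 4°C. Thermal stability values are relative to control samples and come from duplicates. They are given as log2 fold changes.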

[1] = compound: C/C(=N\NC(=O)C1=CC(=CC=C1)S(=O)(=O)N2CCOCC2)/C3=C(C=CC(=C3)Cl)O
Summary of the method: as §1

[2] = compound: C1=CC(=C(C=C1Cl)C2=NC3=NC=CN=C3C(=N2)NC4=CC=NC=C4)F
Summary of the method: as §1

[3] = compound: C1=CC(=CC=C1C2=NC3=C(N2)C=C(C=C3)C(=O)N)OC4=CC=C(C=C4)Cl
Summary of the method: as §1

[4] = compound: C1=CC2=C(C=CC(=C2)/C=C\3/C(=O)NC(=NCC4=CC=CS4)S3)N=C1
Summary of the method: as §1

[5] = compound: C1=CC2=NC=CN=C2C=C1/C=C/3\C(=O)NC(=O)S3
Summary of the method: as §1

[6] = compound: C1=CC=C(C=C1)C2=NC(=C(N2)C3=CC=NC=C3)C4=CC(=C(C=C4)Cl)O
Summary of the method: as §1

[7] = compound: C1=CC=C2C(=C1)C3=NNC4=CC=CC(=C43)C2=O
Summary of the method: as §1

[8] = compound: C1CCN(C1)C(=O)NC2=CC=CC(=C2)NC3=NC=C(C(=N3)NCCC4=CN=CN4)Br
Summary of the method: as §1

[9] = compound: C1CN(CCC1(CC2=CC=C(C=C2)Cl)N)C3=NC=NC4=C3C=CN4
Summary of the method: as §1

IRAK-1-4 Inhibitor I = compound: C1COCCN1CCN2C3=CC=CC=C3N=C2NC(=O)C4=CC(=CC=C4)[N+](=O)[O-] [IRAK-1-4 Inhibitor I]
Summary of the method: as §1

ibrutinib = compound: C=CC(=O)N1CCC[C@@H](n2nc(-c3ccc(Oc4ccccc4)cc3)c3c(N)ncnc32)C1 [ibrutinib]
Summary of the method: as §1

[10] = compound: CC(=O)c1cnc2ccc(-c3cc(Cl)c(O)c(Cl)c3)nc2c1N[C@H]1CC[C@H](CN(C)C)CC1
Summary of the method: as §1

ralimetinib = compound: CC(C)(C)Cn1c(N)nc2ccc(-c3[nH]c(C(C)(C)C)nc3-c3ccc(F)cc3)nc21 [ralimetinib]
Summary of the method: as §1

[11] = compound: CC(C)(O)CC(=O)NCCn1ccc2ncnc(Nc3ccc(Oc4cccc(C(F)(F)F)c4)c(Cl)c3)c21
Summary of the method: as §1

[12] = compound: CC(C)C1=C2N=C(C=C(N2N=C1)NCC3=CC=CC=C3)NCCCCCCN
Summary of the method: as §1

[13] = compound: CC(C)C[C@@H](C=O)NC(=O)[C@H](CC(C)C)NC(=O)[C@H](CC(C)C)NC(=O)OCc1ccccc1
Summary of the method: as §1

pinometostat = compound: CC(C)N(C[C@H]1O[C@@H](n2cnc3c(N)ncnc32)[C@H](O)[C@@H]1O)[C@H]1C[C@@H](CCc2nc3cc(C(C)(C)C)ccc3[nH]2)C1 [pinometostat]
Summary of the method: as §1

[14] = compound: CC1=C(C(CC(=O)N1)C2=CC=C(C=C2)C(F)(F)F)C(=O)NC3=C(C=C4C(=C3)C=NN4)F
Summary of the method: as §1

[15] = compound: CC1=C(C2=C(C=C1)C(=O)C3=CC=CC=C3N2CCCN)C
Summary of the method: as §1

Measured: log2 fold change

SLC38A2 (UniProt Q96QD8)
Chain of UniProt Q96QD8 (Q96QD8 whole entry, looked up): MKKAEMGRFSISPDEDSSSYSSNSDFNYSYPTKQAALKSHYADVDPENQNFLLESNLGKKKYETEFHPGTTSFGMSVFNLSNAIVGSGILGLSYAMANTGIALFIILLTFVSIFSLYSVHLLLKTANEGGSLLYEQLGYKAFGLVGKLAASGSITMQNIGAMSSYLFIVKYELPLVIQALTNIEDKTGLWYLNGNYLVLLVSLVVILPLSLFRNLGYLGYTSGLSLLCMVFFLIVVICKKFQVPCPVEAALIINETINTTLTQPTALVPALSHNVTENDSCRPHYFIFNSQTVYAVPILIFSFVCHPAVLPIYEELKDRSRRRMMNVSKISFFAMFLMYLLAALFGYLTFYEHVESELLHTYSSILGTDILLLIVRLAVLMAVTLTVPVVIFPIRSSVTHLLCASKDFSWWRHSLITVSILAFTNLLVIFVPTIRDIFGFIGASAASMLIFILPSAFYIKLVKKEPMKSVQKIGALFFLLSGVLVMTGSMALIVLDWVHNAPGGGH
active: [12] -0.28
inactive: erlotinib -0.093 | [1] 0.075 | [2] 0.01 | [3] 0.003 | [4] -0.039 | [5] 0.093 | [6] 0.055 | [7] 0 | [8] -0.009 | [9] 0.048 | IRAK-1-4 Inhibitor I 0.018 | ibrutinib 0.022 | [10] -0.057 | ralimetinib -0.097 | [11] -0.12 | [13] 0.102 | pinometostat -0.053 | [14] 0.019 | [15] 0.01

STOM (UniProt P27105)
Chain of UniProt P27105 (P27105 whole entry, looked up): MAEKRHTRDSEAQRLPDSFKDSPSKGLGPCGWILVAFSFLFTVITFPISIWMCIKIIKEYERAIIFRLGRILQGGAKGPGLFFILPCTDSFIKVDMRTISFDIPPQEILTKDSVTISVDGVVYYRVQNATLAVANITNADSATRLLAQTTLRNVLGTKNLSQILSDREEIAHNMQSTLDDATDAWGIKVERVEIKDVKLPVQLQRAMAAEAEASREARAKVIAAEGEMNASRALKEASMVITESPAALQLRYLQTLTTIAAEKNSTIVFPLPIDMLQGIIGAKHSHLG
inactive: erlotinib -0.027 | [1] -0.087 | [2] -0.011 | [3] 0.1 | [4] 0.054 | [5] 0.04 | [6] -0.188 | [7] -0.038 | [8] 0.004 | [9] -0.079 | IRAK-1-4 Inhibitor I -0.039 | ibrutinib 0.019 | [10] -0.018 | ralimetinib -0.054 | [11] 0.004 | [12] -0.064 | [13] 0.14 | pinometostat 0.028 | [14] 0.014 | [15] 0.039

TIMM10B (UniProt Q9Y5J6)
Chain of UniProt Q9Y5J6 (Q9Y5J6 whole entry, looked up): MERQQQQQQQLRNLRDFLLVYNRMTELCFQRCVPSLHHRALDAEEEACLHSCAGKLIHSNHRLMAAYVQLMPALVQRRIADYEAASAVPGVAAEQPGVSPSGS
inactive: erlotinib 0.299 | [1] 0.135 | [2] 0.191 | [3] -0.189 | [4] 0.216 | [5] 0.048 | [6] 0.042 | [7] 0.543 | [8] -0.143 | [9] -0.051 | ibrutinib -0.008 | [10] -0.231 | ralimetinib 0 | [11] -0.07 | [12] -0.197 | [13] -0.126 | [14] 0.017 | [15] 0.089

TBC1D20 isoform 3 (UniProt Q96BZ9)
Chain of UniProt Q96BZ9 (Q96BZ9 whole entry, looked up): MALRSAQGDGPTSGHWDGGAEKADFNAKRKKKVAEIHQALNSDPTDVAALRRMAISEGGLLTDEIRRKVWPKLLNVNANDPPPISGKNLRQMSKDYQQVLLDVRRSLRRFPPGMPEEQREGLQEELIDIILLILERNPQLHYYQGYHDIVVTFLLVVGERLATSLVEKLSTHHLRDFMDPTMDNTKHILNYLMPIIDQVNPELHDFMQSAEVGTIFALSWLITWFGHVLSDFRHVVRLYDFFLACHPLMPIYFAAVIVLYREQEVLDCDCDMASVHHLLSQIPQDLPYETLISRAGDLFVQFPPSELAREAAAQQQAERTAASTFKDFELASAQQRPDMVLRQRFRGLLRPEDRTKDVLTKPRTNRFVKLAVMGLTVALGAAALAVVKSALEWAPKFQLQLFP
inactive: erlotinib 0.022 | [1] 0.195 | [2] 0.094 | [3] 0.083 | [4] 0.047 | [5] -0.015 | [6] -0.048 | [7] -0.048 | IRAK-1-4 Inhibitor I 0.02 | ibrutinib 0.004 | [10] -0.124 | ralimetinib -0.104 | [11] -0.087 | [12] -0.099 | [13] -0.017 | pinometostat 0 | [14] -0.061

STARD7 (UniProt Q9NQZ5)
inactive: erlotinib -0.021 | [1] 0.084 | [2] 0.024 | [3] 0.086 | [4] 0.031 | [5] 0.009 | [6] 0.017 | [7] 0.067 | [8] 0.006 | [9] -0.029 | IRAK-1-4 Inhibitor I -0.012 | ibrutinib 0.055 | [10] -0.026 | ralimetinib -0.01 | [11] -0.051 | [12] -0.057 | [13] 0.028 | pinometostat -0.009 | [14] -0.019 | [15] -0.003

SRSF6 (UniProt Q13247)
inactive: erlotinib 0.084 | [1] 0.096 | [2] -0.072 | [3] 0.062 | [4] -0.325 | [5] 0.079 | [7] -0.251 | [8] 0.09 | [9] -0.154 | IRAK-1-4 Inhibitor I -0.082 | ibrutinib -0.072 | [10] -0.167 | [11] 0.234 | [12] -0.086 | pinometostat 0.116 | [14] 0.003 | [15] -0.744

SYK (UniProt P43405)
inactive: erlotinib 0.06 | [1] 0.144 | [2] -0.019 | [3] 0.038 | [4] 0.031 | [5] -0.095 | [6] 0.131 | [8] -0.042 | [9] 0.074 | IRAK-1-4 Inhibitor I -0.192 | ibrutinib 0.056 | [10] -0.277 | ralimetinib 0.241 | [11] -0.1 | [12] 0.128 | [13] 0.048 | pinometostat 0.19 | [15] -0.425

SMARCA4 (UniProt P51532)
Chain of UniProt P51532 (P51532 whole entry, looked up): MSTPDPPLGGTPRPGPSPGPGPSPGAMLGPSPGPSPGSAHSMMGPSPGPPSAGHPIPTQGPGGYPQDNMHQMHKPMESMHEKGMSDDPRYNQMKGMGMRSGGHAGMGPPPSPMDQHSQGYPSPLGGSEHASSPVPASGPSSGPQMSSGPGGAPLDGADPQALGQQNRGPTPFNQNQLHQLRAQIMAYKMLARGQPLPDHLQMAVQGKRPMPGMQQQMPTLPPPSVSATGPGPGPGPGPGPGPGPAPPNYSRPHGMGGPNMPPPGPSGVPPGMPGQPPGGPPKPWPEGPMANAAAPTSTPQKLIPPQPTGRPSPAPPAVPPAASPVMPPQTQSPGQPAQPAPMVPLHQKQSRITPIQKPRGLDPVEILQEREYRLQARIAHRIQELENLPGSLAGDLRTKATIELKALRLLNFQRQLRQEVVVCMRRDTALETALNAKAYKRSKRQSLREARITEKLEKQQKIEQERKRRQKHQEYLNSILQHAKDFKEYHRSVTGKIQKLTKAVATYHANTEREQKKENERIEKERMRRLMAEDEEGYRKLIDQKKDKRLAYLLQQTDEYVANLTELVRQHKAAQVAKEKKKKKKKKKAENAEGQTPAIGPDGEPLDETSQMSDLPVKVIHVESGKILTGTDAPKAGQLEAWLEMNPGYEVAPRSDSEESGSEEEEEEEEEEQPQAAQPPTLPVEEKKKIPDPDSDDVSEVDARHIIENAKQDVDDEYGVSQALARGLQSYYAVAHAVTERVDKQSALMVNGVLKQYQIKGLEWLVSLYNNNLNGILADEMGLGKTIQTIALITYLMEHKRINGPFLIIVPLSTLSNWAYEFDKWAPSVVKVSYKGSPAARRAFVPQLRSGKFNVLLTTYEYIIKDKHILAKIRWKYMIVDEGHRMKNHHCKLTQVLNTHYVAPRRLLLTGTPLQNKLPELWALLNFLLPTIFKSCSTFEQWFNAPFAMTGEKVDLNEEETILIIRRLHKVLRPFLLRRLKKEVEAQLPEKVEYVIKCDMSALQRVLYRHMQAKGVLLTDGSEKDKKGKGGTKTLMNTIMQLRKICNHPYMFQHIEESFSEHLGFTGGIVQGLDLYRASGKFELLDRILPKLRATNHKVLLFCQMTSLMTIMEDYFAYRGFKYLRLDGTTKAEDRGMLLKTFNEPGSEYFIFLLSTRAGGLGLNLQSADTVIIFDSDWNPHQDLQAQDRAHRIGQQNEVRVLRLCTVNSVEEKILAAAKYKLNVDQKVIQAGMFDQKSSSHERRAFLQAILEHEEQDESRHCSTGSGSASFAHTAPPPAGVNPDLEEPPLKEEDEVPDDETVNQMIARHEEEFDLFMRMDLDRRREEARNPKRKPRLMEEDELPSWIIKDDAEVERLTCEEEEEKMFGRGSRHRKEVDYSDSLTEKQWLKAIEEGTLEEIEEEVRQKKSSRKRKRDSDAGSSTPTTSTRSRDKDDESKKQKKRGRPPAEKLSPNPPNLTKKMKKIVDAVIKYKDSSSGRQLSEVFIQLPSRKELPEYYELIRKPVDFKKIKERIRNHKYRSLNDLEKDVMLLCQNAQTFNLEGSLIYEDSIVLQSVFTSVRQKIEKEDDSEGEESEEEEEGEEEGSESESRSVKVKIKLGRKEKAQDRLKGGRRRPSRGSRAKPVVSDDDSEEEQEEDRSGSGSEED
inactive: erlotinib 0.02 | [1] 0.073 | [2] 0.032 | [3] 0.102 | [4] 0.035 | [5] -0.001 | [6] -0.096 | [7] -0.124 | IRAK-1-4 Inhibitor I -0.155 | ibrutinib -0.136 | [10] -0.056 | ralimetinib 0.255 | [11] 0.027 | [12] -0.397 | [13] 0.16 | pinometostat 0.193

TAOK1 (UniProt Q7L7X3)
active: [10] -0.827
inactive: erlotinib 0.006 | [1] 0.045 | [2] -0.027 | [3] 0.09 | [4] -0.033 | [5] 0.009 | [6] -0.009 | [7] -0.007 | [8] -0.005 | [9] -0.01 | IRAK-1-4 Inhibitor I 0.011 | ibrutinib -0.057 | ralimetinib 0.062 | [11] 0.009 | [12] -0.031 | [13] 0.018 | pinometostat -0.052 | [14] 0.011 | [15] 0.05

SMAP2 (UniProt Q8WU79)
Chain of UniProt Q8WU79 (Q8WU79 whole entry, looked up): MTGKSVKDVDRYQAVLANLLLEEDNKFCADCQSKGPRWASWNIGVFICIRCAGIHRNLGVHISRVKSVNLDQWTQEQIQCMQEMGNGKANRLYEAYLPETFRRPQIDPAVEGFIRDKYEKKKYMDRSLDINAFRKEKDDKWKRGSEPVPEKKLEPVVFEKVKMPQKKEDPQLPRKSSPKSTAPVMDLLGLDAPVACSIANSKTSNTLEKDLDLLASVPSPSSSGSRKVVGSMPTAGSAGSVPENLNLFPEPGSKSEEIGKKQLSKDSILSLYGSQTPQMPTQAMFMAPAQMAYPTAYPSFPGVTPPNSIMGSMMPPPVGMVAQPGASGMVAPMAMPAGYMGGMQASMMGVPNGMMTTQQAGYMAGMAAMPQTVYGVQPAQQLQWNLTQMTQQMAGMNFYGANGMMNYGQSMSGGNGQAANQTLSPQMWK
inactive: erlotinib -0.044 | [1] 0.13 | [2] -0.005 | [3] -0.032 | [4] -0.029 | [5] 0.019 | [6] -0.015 | [7] 0.017 | [8] -0.086 | [9] 0.038 | IRAK-1-4 Inhibitor I 0.04 | ibrutinib -0.027 | [10] 0.039 | ralimetinib 0.048 | [11] -0.039 | [12] 0.02 | [13] 0.137 | pinometostat 0.015 | [14] -0.025 | [15] 0.004

SMIM20 isoform 2 (UniProt Q8N5G0)
Chain of UniProt Q8N5G0 (Q8N5G0 whole entry, looked up): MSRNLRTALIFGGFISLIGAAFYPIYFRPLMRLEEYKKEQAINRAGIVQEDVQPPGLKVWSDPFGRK
inactive: erlotinib -0.039 | [1] -0.111 | [3] 0.054 | [4] -0.088 | [5] 0.088 | [6] 0.023 | [7] -0.051 | [8] -0.016 | [9] -0.06 | ibrutinib -0.01 | [10] -0.023 | ralimetinib -0.056 | [11] -0.061 | [12] 0.024 | [13] 0.006 | [14] 0.05 | [15] -0.058
active: [2] 0.427

SRSF7 (UniProt Q16629)
Chain of UniProt Q16629 (Q16629 whole entry, looked up): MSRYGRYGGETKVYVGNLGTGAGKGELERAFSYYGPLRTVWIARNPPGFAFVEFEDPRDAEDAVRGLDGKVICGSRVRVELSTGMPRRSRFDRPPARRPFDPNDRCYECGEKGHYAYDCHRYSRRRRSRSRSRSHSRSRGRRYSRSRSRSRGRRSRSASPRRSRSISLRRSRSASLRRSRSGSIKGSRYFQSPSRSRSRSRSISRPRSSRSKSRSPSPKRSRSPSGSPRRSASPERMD
inactive: erlotinib 0.083 | [1] -0.043 | [2] -0.292 | [3] 0.063 | [4] -0.154 | [5] -0.032 | [6] -0.135 | [7] -0.037 | [8] 0.084 | [9] -0.063 | IRAK-1-4 Inhibitor I -0.112 | ibrutinib 0.128 | [10] -0.288 | ralimetinib 0.098 | [11] 0.24 | [12] 0.032 | [13] 0.084 | pinometostat 0.128 | [14] 0.053 | [15] -0.266

SP1 (UniProt P08047)
Chain of UniProt P08047 (P08047 whole entry, looked up): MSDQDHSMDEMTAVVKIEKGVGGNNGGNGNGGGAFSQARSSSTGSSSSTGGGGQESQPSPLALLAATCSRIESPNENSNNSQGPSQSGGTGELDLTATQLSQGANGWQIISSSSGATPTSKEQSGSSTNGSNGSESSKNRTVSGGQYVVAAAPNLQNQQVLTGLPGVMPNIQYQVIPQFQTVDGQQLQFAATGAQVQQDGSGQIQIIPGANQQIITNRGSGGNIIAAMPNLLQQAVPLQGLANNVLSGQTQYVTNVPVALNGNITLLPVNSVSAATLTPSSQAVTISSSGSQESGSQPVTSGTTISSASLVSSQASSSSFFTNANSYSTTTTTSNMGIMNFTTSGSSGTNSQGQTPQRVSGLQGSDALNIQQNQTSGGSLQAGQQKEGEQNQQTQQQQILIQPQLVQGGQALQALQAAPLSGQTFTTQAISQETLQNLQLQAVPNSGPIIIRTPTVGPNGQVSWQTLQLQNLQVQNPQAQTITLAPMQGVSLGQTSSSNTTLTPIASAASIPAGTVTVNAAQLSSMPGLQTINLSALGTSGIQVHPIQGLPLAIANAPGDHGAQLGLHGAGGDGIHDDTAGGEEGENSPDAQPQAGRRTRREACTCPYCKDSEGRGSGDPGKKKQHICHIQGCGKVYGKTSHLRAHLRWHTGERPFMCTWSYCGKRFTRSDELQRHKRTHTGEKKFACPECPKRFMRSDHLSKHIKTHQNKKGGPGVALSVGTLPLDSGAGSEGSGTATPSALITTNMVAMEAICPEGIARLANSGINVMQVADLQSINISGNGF
inactive: erlotinib -0.055 | [1] -0.03 | [2] -0.046 | [3] 0.043 | [4] 0.006 | [5] 0.01 | [6] 0.001 | [7] -0.031 | [8] 0.047 | [9] -0.019 | IRAK-1-4 Inhibitor I 0.013 | ibrutinib 0.024 | [10] 0.029 | ralimetinib -0.049 | [11] -0.031 | [12] -0.05 | [13] 0.064 | pinometostat 0.04 | [14] 0.043
active: [15] -0.312

TFB2M (UniProt Q9H5Q4)
inactive: erlotinib 0.007 | [1] 0.094 | [2] 0.037 | [3] -0.043 | [4] 0.016 | [5] 0.019 | [6] -0.022 | [7] -0.019 | [8] 0.002 | [9] 0.007 | IRAK-1-4 Inhibitor I 0.037 | ibrutinib -0.029 | [10] -0.013 | ralimetinib -0.085 | [11] -0.136 | [12] -0.08 | [13] 0.02 | pinometostat 0.012 | [14] -0.03 | [15] 0.005

SRSF9 (UniProt Q13242)
Chain of UniProt Q13242 (Q13242 whole entry, looked up): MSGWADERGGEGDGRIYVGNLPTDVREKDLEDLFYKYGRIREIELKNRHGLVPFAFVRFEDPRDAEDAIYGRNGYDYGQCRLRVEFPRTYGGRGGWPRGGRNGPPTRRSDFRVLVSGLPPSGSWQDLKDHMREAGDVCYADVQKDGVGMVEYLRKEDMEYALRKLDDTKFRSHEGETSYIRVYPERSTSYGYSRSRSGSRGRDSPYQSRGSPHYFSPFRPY
active: [2] -0.721
inactive: erlotinib -0.084 | [1] -0.4 | [3] 0.138 | [4] -0.211 | [5] 0.052 | [6] -0.087 | [7] -0.229 | IRAK-1-4 Inhibitor I -0.094 | ibrutinib 0.106 | [10] -0.13 | ralimetinib 0.199 | [11] 0.219 | [12] 0.019 | [13] 0.171 | pinometostat 0.29 | [14] -0.011

SPTBN1 (UniProt Q01082)
inactive: erlotinib 0.003 | [1] 0.067 | [2] -0.065 | [3] 0.011 | [4] 0.03 | [5] 0.046 | [6] 0.021 | [7] -0.055 | [8] -0.067 | [9] -0.071 | IRAK-1-4 Inhibitor I -0.079 | ibrutinib -0.013 | [10] -0.033 | ralimetinib 0.08 | [11] 0.043 | [12] -0.094 | [13] 0.024 | pinometostat 0.044 | [14] -0.012 | [15] -0.001

SPCS2 (UniProt Q15005)
Chain of UniProt Q15005 (Q15005 whole entry, looked up): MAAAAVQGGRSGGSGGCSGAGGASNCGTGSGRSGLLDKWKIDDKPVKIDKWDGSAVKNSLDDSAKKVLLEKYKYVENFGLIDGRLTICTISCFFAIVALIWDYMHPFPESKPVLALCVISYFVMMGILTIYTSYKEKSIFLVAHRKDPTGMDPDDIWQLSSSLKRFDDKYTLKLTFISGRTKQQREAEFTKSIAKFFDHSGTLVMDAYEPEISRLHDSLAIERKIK
inactive: erlotinib -0.022 | [1] 0.015 | [2] 0.077 | [3] -0.043 | [4] 0.011 | [5] 0.029 | [6] -0.004 | [7] -0.08 | [8] -0.005 | [9] 0.001 | IRAK-1-4 Inhibitor I -0.014 | ibrutinib -0.037 | [10] -0.039 | ralimetinib -0.047 | [11] -0.016 | [12] -0.01 | [13] -0.058 | pinometostat -0.062 | [14] -0.033 | [15] 0.002
